Laboratory results reported in the supplement of paper PMC6555819.

Tests used:
Experiment in all cases: PBM binding z-score (relative to random genomic background probes); higher = stronger binding; sequences stand for … in GC…GCGATTGACAGCGTAGAATGAAGG
[1] = test system: PPARg:RXRa DBDmut IVT, anti-RXR (DBD mutation: RXRa K156A/R161A, NR concentration 270 nM, RXRa partner concentration 90 nM)
Method in brief: (§1)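 Ligand-free nuclear receptor dimers were applied to custom Agilent 4×180K protein-binding microarrays whose double-stranded probes carried direct-repeat seeds, single-nucleotide variants, half-site ablations and random human genomic background sequences in 34-nt variable regions. Incubation lasted 1 h. Binding z-scores were computed against the random background probes from regression-normalized fluorescence.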

[2] = test system: PPARg:RXRa IVT, anti-PPARg (NR concentration 270 nM, RXRa partner concentration 90 nM)
Method in brief: as §1

[3] = test system: PPARg DBDmut:RXRa IVT, anti-PPARg (DBD mutation: PPARg1 K132A/R137A, NR concentration 270 nM, RXRa partner concentration 90 nM)
Method in brief: as §1

[4] = test system: PPARg DBDmut IVT, anti-PPARg (DBD mutation: PPARg1 K132A/R137A, NR concentration 270 nM)
Method in brief: as §1

[5] = test system: PPARg homodimer (NR concentration 180 nM)
Method in brief: as §1

[6] = test system: PXR:RXRa (NR concentration 270 nM, RXRa partner concentration 90 nM)
Method in brief: as §1

[7] = test system: PXR homodimer (NR concentration 270 nM)
Method in brief: as §1

[8] = test system: RARa:RXR (NR concentration 270 nM, RXRa partner concentration 90 nM)
Method in brief: as §1

[9] = test system: RARa homodimer (NR concentration 270 nM)
Method in brief: as §1

[10] = test system: RARb:RXRa (NR concentration 270 nM, RXRa partner concentration 90 nM)
Method in brief: as §1

[11] = test system: RARb homodimer (NR concentration 270 nM)
Method in brief: as §1

[12] = test system: RARg:RXRa (NR concentration 270 nM, RXRa partner concentration 90 nM)
Method in brief: as §1

[13] = test system: RARg homodimer (NR concentration 270 nM)
Method in brief: as §1

[14] = test system: RXRa DBDmut IVT, anti-RXR (DBD mutation: RXRa K156A/R161A, NR concentration 90 nM)
Method in brief: as §1

[15] = test system: RXRa homodimer (NR concentration 180 nM)
Method in brief: as §1

[16] = test system: THRa:RXRa (NR concentration 90 nM, RXRa partner concentration 90 nM)
Method in brief: as §1

[17] = test system: THRa homodimer (NR concentration 90 nM)
Method in brief: as §1

[18] = test system: VDR homodimer (NR concentration 270 nM)
Method in brief: as §1

| Sequence | PBM binding z-score [1] | PBM binding z-score [2] | PBM binding z-score [3] | PBM binding z-score [4] | PBM binding z-score [5] | PBM binding z-score [6] | PBM binding z-score [7] | PBM binding z-score [8] | PBM binding z-score [9] | PBM binding z-score [10] | PBM binding z-score [11] | PBM binding z-score [12] | PBM binding z-score [13] | PBM binding z-score [14] | PBM binding z-score [15] | PBM binding z-score [16] | PBM binding z-score [17] | PBM binding z-score [18] |
| --- | --- | --- | --- | --- | --- | --- | --- | --- | --- | --- | --- | --- | --- | --- | --- | --- | --- | --- |
| TCTATTAGTTGATCAGGGCAACCGAAACAGCGGA | 2.16 | 0.972 | 0.672 | 0.797 | 0.546 | 0.5 | 0.292 | 0.362 | 0.492 | 0.954 | 0.681 | 0.484 | 0.555 | 1.15 | 0.519 | 0.815 | 0.591 | 0.203 |
| ATCTCTAGGTAAAGAGAGTTCAGTGAATGCAAAT | 2.17 | 1.38 | 0.459 | 0.197 | 0.502 | 3.71 | 3.18 | 0.79 | 0.685 | 1.16 | 1.55 | 0.963 | 1.18 | 1.12 | 0.653 | 1.56 | -0.0506 | 3.67 |
| CCGAGTAGGTTATGGTGCATTCAGGCAACGGTGA | 3.71 | 2.67 | 0.333 | -0.183 | 1.25 | -0.0319 | 0.413 | 0.311 | 0.498 | 0.711 | 1.06 | 0.337 | 0.381 | 0.527 | 0.5 | 0.6 | 0.468 | 0.619 |
| GCTCGGAGGACAAGGTCAGAGCCTTGTCCGTAGA | -0.797 | 1.42 | -1 | -0.556 | 0.956 | 1.46 | -0.573 | 1.8 | -0.489 | 3.49 | 2.82 | 3.32 | 3.39 | 0.219 | 2.81 | 2.78 | 1.01 | 0.502 |
| CCGACTGGGGGAAGGTTACCATAACGCACAGCCA | 0.717 | 2.1 | 0.867 | 1.69 | 0.69 | 0.63 | 0.357 | 0.802 | 0.511 | 1 | 0.998 | 1.06 | 1.02 | -0.37 | 1.02 | 1.1 | 0.107 | 0.178 |
| TCTTGTAGATGAATAGAGGTTAAGAAAGTGCGCT | 2.5 | 1.18 | 0.58 | 0.95 | 0.765 | 3.01 | 0.505 | 1.86 | 1.12 | 1.01 | 1.19 | 0.961 | 0.531 | 1.66 | 1.68 | 1.72 | 0.0374 | 0.264 |
| ACAGACAGGTGAGTGAACGTAACTCAGCTGGACG | 0.689 | 0.457 | 0.319 | -1.39 | -0.743 | -0.554 | -0.547 | -0.741 | -0.186 | 0.247 | -0.371 | -0.0638 | 0.417 | -0.336 | 0.275 | -0.437 | -0.967 | -0.683 |
| CAAACTAGGTCACAGAGGTCCAAGTCCGTGCGTA | 8.78 | 9.18 | 3.75 | 2.44 | 2.41 | 3.43 | 0.225 | 3.05 | 0.32 | 4.22 | 3.68 | 4.67 | 5.11 | 1.99 | 3.35 | 3.83 | 1.52 | 2.2 |
| AGAATGAGCTTATACGTAGATCAGGGAAGAAAGT | -1.19 | -0.676 | 0.558 | 0.438 | -0.99 | -0.359 | -0.186 | -0.221 | -0.183 | -1.13 | -0.75 | -0.102 | -0.0616 | -0.769 | -0.13 | -0.46 | -0.669 | -0.447 |
| CATACAGGGTCAGCTAGGCCACAGTAGGGACGGC | 1.06 | 2.82 | 0.893 | 0.0227 | 2.12 | 2.51 | 0.181 | 3.4 | 0.445 | 4.17 | 3.58 | 4.56 | 4.98 | 1.69 | 4.55 | 3.28 | 1.02 | 1.89 |
| CAAACTAGGTCACAGACGTCAAAGTCCGTGCGTA | 8.58 | 8.8 | 3 | 2.09 | 2.24 | 1.72 | 0.0509 | 2.65 | 0.354 | 4.08 | 3.28 | 4.49 | 5.14 | 1.98 | 3.61 | 3.32 | 1.23 | 0.686 |
| ATCTCTAGGTAAAAGTTTAGTGAATCCCGAGGAT | 2.01 | 2.09 | 0.984 | 0.97 | 0.897 | 0.34 | 0.253 | 0.103 | 0.693 | 0.667 | 0.137 | 0.438 | 0.614 | -0.116 | 0.318 | 0.379 | 0.343 | 0.554 |
| CCTCGGAGGACAACAGGAGGTCAGCGCTGCCAGA | 0.165 | 0.649 | -1.42 | -1.72 | 2.38 | 2.56 | 0.451 | 2.71 | 0.815 | 3.27 | 3.96 | 4.12 | 4.04 | 0.326 | 2.28 | 3.14 | 1.31 | 1.13 |
| AGTCAATGTTCAGGACGAGGTAACGTAAAGCACG | -0.569 | 0.526 | 0.282 | 0.266 | -0.126 | -0.119 | -0.33 | 0.306 | 0.567 | 0.167 | 0.0341 | 0.243 | 0.459 | -0.371 | 0.279 | 2.16 | 1.78 | 0.209 |
| TTACCAAGGTGAGCTGAGGTCGTTGACCCAACTC | 0.928 | 2.03 | 0.277 | -0.41 | 0.266 | 5.01 | 0.193 | 2.57 | -0.539 | 1.91 | 2 | 1.58 | 0.471 | 0.101 | 2.03 | 4.79 | 2.16 | 1.65 |
| TCTCGGAGGACATGAAGGTCAGAGCTTTCCAGAG | 2.01 | 0.772 | -0.736 | -1.67 | 0.875 | 1.77 | 0.899 | 1.69 | 0.0257 | 2.63 | 3.3 | 2.47 | 2.57 | 0.811 | 1.44 | 2.28 | 0.338 | 1.2 |
